From PubChem BioAssay
Only some compounds are listed: those with a hit (about 12% of all), similar ones and a draw of the others.
JMJD2A Tudor = qHTS Assay for Inhibitors of JMJD2A-Tudor Domain; AID 504339, 2011; Lysine-specific demethylase 4A (Homo sapiens), O75164; 390,000 tested, 4.4% active; Potency, µM (titrated, usually from 114 µM), actives largely listed as inhibitors; AlphaScreen JMJD2A-Tudor / H3K4me3 peptide binding; note: nearly all actives have a fitted effect of over 50% in size
G9a block = qHTS Assay for Inhibitors of Histone Lysine Methyltransferase G9a; Histone-lysine N-methyltransferase EHMT2 (Homo sapiens), Q96KQ7; G9a H3K9 monomethylation, AlphaScreen, 2 h; Potency, µM (top dose mostly 102 µM), actives largely listed as inhibitors; 350,000 tested, 8.8% active; note: nearly all actives have a fitted effect of over 75% in size
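Using a bead-based AlphaScreen, monomethylated H3K9 product from 2 h room-temperature reactions (G9a 20 nM, peptide 500 nM, SAM 20 uM) was detected with 0.5 ug/mL rabbit anti-H3K9me1 antibody.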
HP1b chromo inh = HTS for Inhibitors of HP1-beta Chromodomain Interactions with Methylated Histone Tails | Chromobox protein homolog 1 (Homo sapiens), P83916 | AlphaScreen HP1-beta / biotin-H3K9me3 peptide binding | Potency, µM (top dose mostly 114 µM), actives largely listed as inhibitors | 390,000 tested, 0.56% active; note: nearly all actives have a fitted effect of over 70% in size
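AlphaScreen: HP1-beta (50 nM) preformed 30 min with biotin-H3(1-18)K9me3 peptide (50 nM) in PBS pH 7.4, 0.01% Tween-20. Compound added for 30 min at RT, then streptavidin donor/nickel chelate acceptor beads (10 ug/mL) for 30 min.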
BAZ2B inh = qHTS Assay for Inhibitors of BAZ2B; AlphaScreen BAZ2B-H3K14Ac peptide displacement; Bromodomain adjacent to zinc finger domain protein 2B (Homo sapiens), Q9UIF8; Potency, µM (doses to about 114 µM), actives largely listed as inhibitors; 360,000 tested, 4.4% active; note: nearly all actives have a fitted effect of over 60% in size
Target sequence (Q9UIF8 whole entry, looked up, the tested form may be a part): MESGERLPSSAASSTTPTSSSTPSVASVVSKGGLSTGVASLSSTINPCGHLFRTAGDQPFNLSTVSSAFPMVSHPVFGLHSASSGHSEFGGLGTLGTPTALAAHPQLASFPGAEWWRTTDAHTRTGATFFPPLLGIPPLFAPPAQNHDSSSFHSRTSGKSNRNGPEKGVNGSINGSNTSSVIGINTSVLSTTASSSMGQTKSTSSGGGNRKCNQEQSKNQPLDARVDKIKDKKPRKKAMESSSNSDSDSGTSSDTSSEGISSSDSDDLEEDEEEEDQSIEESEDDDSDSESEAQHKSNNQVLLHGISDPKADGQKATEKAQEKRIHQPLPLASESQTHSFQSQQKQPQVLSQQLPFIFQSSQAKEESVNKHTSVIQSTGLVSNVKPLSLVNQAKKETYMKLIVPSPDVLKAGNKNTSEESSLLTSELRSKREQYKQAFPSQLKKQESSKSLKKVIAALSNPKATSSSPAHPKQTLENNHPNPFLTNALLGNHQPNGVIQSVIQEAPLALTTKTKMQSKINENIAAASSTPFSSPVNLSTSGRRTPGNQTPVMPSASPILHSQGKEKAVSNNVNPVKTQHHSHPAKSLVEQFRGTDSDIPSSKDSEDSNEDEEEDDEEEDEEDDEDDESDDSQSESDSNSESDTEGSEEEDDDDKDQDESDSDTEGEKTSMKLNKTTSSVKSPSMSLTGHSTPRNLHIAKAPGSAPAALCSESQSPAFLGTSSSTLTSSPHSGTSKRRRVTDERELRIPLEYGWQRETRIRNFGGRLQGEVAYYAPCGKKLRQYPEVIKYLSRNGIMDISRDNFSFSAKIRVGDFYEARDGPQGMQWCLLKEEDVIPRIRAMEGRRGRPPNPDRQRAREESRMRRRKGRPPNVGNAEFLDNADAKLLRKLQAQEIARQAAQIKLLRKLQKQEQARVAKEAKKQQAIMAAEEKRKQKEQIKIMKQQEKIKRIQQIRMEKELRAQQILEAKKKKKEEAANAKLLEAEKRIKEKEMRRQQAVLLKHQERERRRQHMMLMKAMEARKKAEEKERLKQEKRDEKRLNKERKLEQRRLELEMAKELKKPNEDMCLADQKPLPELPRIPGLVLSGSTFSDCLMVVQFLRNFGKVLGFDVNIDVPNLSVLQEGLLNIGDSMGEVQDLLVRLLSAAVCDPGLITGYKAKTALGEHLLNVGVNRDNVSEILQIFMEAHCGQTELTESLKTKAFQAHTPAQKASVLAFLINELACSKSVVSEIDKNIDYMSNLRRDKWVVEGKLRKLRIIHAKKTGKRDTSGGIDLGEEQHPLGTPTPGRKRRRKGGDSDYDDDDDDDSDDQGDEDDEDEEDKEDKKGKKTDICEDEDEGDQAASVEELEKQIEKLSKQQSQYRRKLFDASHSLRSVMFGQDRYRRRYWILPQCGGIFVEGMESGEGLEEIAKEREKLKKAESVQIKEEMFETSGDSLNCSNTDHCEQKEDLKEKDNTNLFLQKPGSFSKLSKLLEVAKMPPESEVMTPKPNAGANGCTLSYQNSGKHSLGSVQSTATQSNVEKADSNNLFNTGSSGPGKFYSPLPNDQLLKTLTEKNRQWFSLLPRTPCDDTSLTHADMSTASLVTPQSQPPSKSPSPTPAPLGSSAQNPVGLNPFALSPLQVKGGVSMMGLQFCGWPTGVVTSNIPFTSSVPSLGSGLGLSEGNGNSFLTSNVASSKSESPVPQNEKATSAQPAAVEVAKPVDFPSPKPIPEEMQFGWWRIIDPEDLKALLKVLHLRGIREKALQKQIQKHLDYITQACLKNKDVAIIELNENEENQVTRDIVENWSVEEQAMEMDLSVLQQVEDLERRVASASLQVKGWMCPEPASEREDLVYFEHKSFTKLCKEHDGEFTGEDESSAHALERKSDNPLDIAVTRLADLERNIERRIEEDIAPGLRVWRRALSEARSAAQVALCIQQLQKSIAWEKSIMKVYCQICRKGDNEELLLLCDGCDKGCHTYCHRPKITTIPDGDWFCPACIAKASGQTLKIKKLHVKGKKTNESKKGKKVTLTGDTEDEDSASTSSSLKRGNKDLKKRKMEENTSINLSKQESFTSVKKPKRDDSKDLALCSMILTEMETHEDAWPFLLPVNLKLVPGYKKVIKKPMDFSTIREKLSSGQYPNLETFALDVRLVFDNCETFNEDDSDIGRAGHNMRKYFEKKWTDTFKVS
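AlphaScreen displacement: compounds (up to 110uM) incubated 30 min at room temperature with a preformed 50 nM BAZ2B/50 nM biotinylated H3K14Ac peptide complex in PBS pH 7.4 with Tween-20. Donor and acceptor beads at 10 ug/mL final added, 20 min light-protected before reading.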
L3MBTL1 block = qHTS Assay for the Inhibitors of L3MBTL1. AlphaScreen L3MBTL1–H3K9me1 peptide binding. Potency, µM (series often up to 57.1 µM), usual class: inhibitors. 230,000 tested, 0.66% active. AID 485360, 2010; note: nearly all actives have a fitted effect of over 60% in size
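L3MBTL1 50 nM + b-AHA-H3(1-15)K9me1 75 nM, 30 min RT; compound added, 30 min RT; streptavidin donor/Ni-chelate acceptor beads 10 ug/mL each final, 30 min RT dark; AlphaScreen read.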
Sfp PPTase inh = qHTS Assay for Inhibitors of Bacillus subtilis Sfp phosphopantetheinyl transferase (PPTase). Biochemical Sfp PPTase activity, qHTS. 4'-phosphopantetheinyl transferase ffp (Bacillus subtilis), Q9F4F7. Potency, µM, usual class: inhibitors. 310,000 tested, 3.5% active. AID 1490, 2009;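 note: the enzyme is Sfp with the accession as filed and its product quenches rhodamine fluorescence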
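Fluorescence-quenching assay with 15 nM Sfp, 5 uM rhodamine-CoA and 12.5 uM BHQ-2-labelled ybbR peptide in pH 7.6 Hepes/MgCl2 buffer. Enzyme was pre-incubated with compound for 15 min at room temperature. Rate was taken from the 30-min fluorescence change (525/598 nm).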
Numbers stand for hits; . = inactive; ? = inconclusive; / = no result shown; [ ] = remark or other dose. Calls come from the whole dose curve; as a rule, active = well fitted curve in the direction sought with a large enough effect; inconclusive = small, poorly fitted or top-dose-only effect, or another doubt; inactive = no such curve, though single readings can be large; an effect the other way counts as inactive or inconclusive.

SMILES | JMJD2A Tudor | G9a block | HP1b chromo inh | BAZ2B inh | L3MBTL1 block | Sfp PPTase inh
NS(=O)(=O)c1ccc(NNC(=O)c2ccc(F)cc2F)cc1 | . | 11µM | . | . | / | .
O=C1CC(Cc2ccccc2)C(=O)N1Cc1ccco1 (stereo not given) | . | 44.7µM | . | . | . | 14.1µM
O=C(Nc1nnc(-c2ccccc2)s1)c1cccc(S(=O)(=O)N2CCOCC2)c1 | 79.4µM | ? | . | . | . | .
O=C(OCC#CCSc1nnc(-c2cccc3ccccc23)o1)c1ccc(OC(F)(F)F)cc1 | . | / | / | / | / | /
Cc1ccc(OC(=O)Nc2ccccc2)cc1 | . | . | . | . | . | .
C=CCn1c(SCc2ccc(C#N)cc2)nnc1-c1cccc(OC)c1 | . | . | . | . | . | .
CCCOc1ccc(/C(O)=C2/C(=O)C(=O)N(CCCN3CCOCC3)C2c2ccncc2)cc1 (stereo not given) | / | 14µM | / | ? | ? | ?
O=C(c1ccccc1)n1c(=S)nc2ccccn21 | . | ? | . | . | . | .
COC(=O)c1sccc1S(=O)(=O)N(CC(=O)NCc1ccc(F)cc1)c1ccc(C)c(C)c1 | . | . | . | . | / | /
COc1ccc(-c2cc(=O)c3c(O)cc(O)c(-c4cc(-c5cc(=O)c6c(O)cc(O)cc6o5)ccc4OC)c3o2)cc1 | / | / | / | / | / | .
C=C1CCN(C(CC(C)C)C(=O)O)S(=O)(=O)c2ccccc21 (stereo not given) | . | / | . | / | / | .
Nc1nc(=S)c2ncn(C3OC(CO)C(O)C3O)c2[nH]1 (stereo not given) | 7.94µM | 2µM | ? | 44.7µM | 25.1µM | 6.31µM
C[C@@H]1COc2c(N3CCN(C)CC3)c(F)cc3c(=O)c(C(=O)O)cn1c23 | / | .[12.7 µM] | / | / | / | .
CCOC(=O)c1c(C)[nH]c(NC(=O)NNC(=O)c2ccccc2Cl)c1C | . | .[2.33 µM] | . | . | . | /
CCOc1ccc(NC(=O)CN(C)C(=O)c2ccc(N3CCCCCC3)c([N+](=O)[O-])c2)cc1OCC | 50µM | .[2.33 µM] | . | ? | . | /
CC1OC(O[C@H]2CC[C@]3(C)C4C=C[C@]56OC[C@@]7(CC[C@@H](C)[C@H](C)C75)[C@H](O)C[C@@]6(C)[C@]4(C)CC[C@H]3C2(C)C)C(OC2OC(CO)C(O)C(O)C2OC2OCC(O)C(O)C2O)C(O)C1O (stereo not given in full) | / | .[12.7 µM] | / | ? | / | 89.1µM
O=C(O)C(=O)/C(=C\c1ccc(Cl)cc1)c1ccc2ccccc2n1 | 22.4µM | . | . | ? | . | .
Cc1c(Cl)cccc1NC(=O)CSc1sc2c(O)cc(=O)[nH]c2c1C#N | . | ? | . | . | / | ?
O=C(O)CCC1CCCC1 | / | / | / | / | / | .
O=[N+]([O-])c1cccc(/C=N/NS(=O)(=O)c2ccccc2)c1 | . | / | . | . | . | .
CC(=O)Nc1cc(NC(C)=O)cc(C(=O)OCC(=O)c2ccc3c(c2)OCO3)c1 | . | 10µM | . | . | ? | /
CC1CCCCN1C(=O)CSc1nc(C2CC2)nc2c1cnn2-c1ccccc1 (stereo not given) | . | ? | . | . | . | 20µM
CCOc1ccccc1NC(=O)c1cc(=O)c2ccccc2o1 | . | . | . | . | / | .
Cc1ccc(C(=O)O)cc1NC(=S)NC(=O)c1ccc([N+](=O)[O-])c(C)c1 | . | 50.1µM | . | ? | . | ?
CCc1ccc(S(=O)(=O)c2cn(CC(=O)Nc3ccc(C)cc3)c3ccccc3c2=O)cc1 | . | . | . | . | / | /
SMILES | JMJD2A Tudor | G9a block | HP1b chromo inh | BAZ2B inh | L3MBTL1 block | Sfp PPTase inh
CCC(C)C(=O)Nc1nc2ccc(S(C)(=O)=O)cc2s1 (stereo not given) | .[11.4 µM] | 31.6µM | . | . | . | .
Cc1ccc(C(=O)CSc2nnc(-c3ccccc3N)n2C)cc1C | . | . | . | . | . | .
Cc1cc2cc3c(cc2nc1SCC(=O)Nc1nc(C)c(C)s1)OCO3 | . | . | . | . | . | 25µM
CCOc1ccccc1Nc1ccc(C(=O)O)cc1NC(C)=O | . | . | . | . | . | 56.2µM
COc1ccc2[nH]c(=O)c(CN(Cc3nnnn3Cc3ccco3)C3CCCCC3)cc2c1 | ? | 39.8µM | . | 50.1µM | ? | 8.91µM
S=C(/N=c1/sccn1Cc1ccccc1)NC1CC1 | . | 50µM | . | 56µM | / | .
Cc1cccn2c(=O)c3cc(C#N)c(=O)n(-c4nnc(SCc5ccc(F)cc5)s4)c3nc12 | . | . | . | . | / | /
COCCn1c(-c2ccc(Cl)cc2)cnc1SCC(=O)NCc1cccs1 | ? | 45µM | ? | ? | . | .
COc1ccc(-c2csc(NC(=O)CSCC(=O)Nc3cc(C)on3)n2)cc1OC | . | 39.8µM | . | . | . | /
Cc1ccc(NC(=O)Cc2c(Cl)cccc2Cl)cc1S(=O)(=O)N(C)C | . | . | . | . | . | .
Cc1ccc2nc3ccc(N4CCCCCCC4)nn3c(=O)c2c1 | . | . | . | . | . | .
COc1cc(/C=C2\SC(=O)NC2=O)ccc1Oc1ccc([N+](=O)[O-])cn1 | . | .[12.7 µM] | . | . | . | 79.4µM
CCOC(=O)c1cc(C(=O)OCC)c(=O)[nH]c1C | . | . | . | . | . | ?
O=C(NC(=S)N1CCN(c2ccc(F)cc2)CC1)c1cccs1 | . | 50.1µM | . | ? | . | .
COc1ccc(N2CCN(C(=O)CCCSc3nc4ccccc4[nH]3)CC2)cc1 | . | 44.7µM | . | . | / | .
O=C(Oc1cccc2cccnc12)c1ccc(N2C(=O)C3C4CCC(C4)C3C2=O)cc1 (stereo not given) | ? | . | . | 50µM | . | ?
CCOC(=O)c1cc(-c2ccc(OC(F)F)cc2)nc2nc(SC)[nH]c(=O)c12 | . | 44.7µM | . | . | . | .
Cc1ccc(OCC(=O)N2CCC(N3CC(C)CC(C)C3)CC2)cc1 (stereo not given) | 1.58µM | 25.1µM | ? | . | / | .
COc1ccc(C)cc1NC(=O)C(NS(=O)(=O)c1cccs1)c1ccccc1 (stereo not given) | . | . | . | . | / | /
CCOC(=O)C1CCN(c2cc3c(cc2NC(=O)c2ccccc2F)n(C)c(=O)n3C)CC1 | . | .[0.0925 µM] | . | 50µM | / | .
CCOc1ccc(NCc2cccn2-c2nnc(N3CCC(C(=O)NCCCN4CC(C)CC(C)C4)CC3)s2)cc1 (stereo not given) | 40µM | 45µM | ? | ? | / | .
CCC(C)NC(=O)CCCc1nnc2n(CC(C)C)c(=O)c3sccc3n12 (stereo not given) | . | . | . | . | / | /
CCOC(=O)c1c(S(=O)(=O)N2CCC(C(=O)N3CCN(c4cccc(C)c4C)CC3)CC2)c(C)n(C)c1C | ? | . | . | ? | / | /
CCOc1cccc(C(=O)N(Cc2ccc(F)cc2)Cc2ccco2)c1 | . | . | . | . | / | /
CC1=C[C@@H](O)CC(C)(C)[C@@H]1/C=C/C(C)=C/C=C/C(C)=C/C=C/C=C(C)/C=C/C=C(C)/C=C/C1=C(C)C[C@H](O)CC1(C)C | / | ? | / | / | / | 50.1µM
Cc1ccc(OCCCCCN2CCOCC2)cc1 | . | . | . | . | . | .
Cc1nn(CCC(=O)NNC(=S)Nc2ccc(F)cc2)c(C)c1Br | . | ? | . | . | . | .
